# PubChem BioAssay (EPA / NIEHS)
# Activity calls are given as the source filed them. The calls were made as follows: active = hit-call score of the fitted dose curve at least 0.9, where 1 is the maximum; inactive = score below 0.9.
# Assays:
# Details in all cases: mRNA level, 48 h; actives raise or lower the signal
# [1] = read-out: MicroRNA 122 (MIR122), gene 406906; assay: LTEA_HepaRG_MIR122: Life Technologies and Expression Analysis (LTEA) Assay for MicroRNA 122 (MIR122) using HepaRG (AID 2283516); also: the transcript read is the microRNA miR-122
# In short: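 HepaRG, 48 h exposure, 8-pt half-log from 100 uM, 0.5% DMSO; TaqMan qRT-PCR; bidirectional fit vs DMSO.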
# [2] = read-out: matrix metalloproteinase-10 (MMP10), MMP10 (gene 4319); assay: LTEA_HepaRG_MMP10: Life Technologies and Expression Analysis (LTEA) Assay for matrix metalloproteinase-10 (MMP10) using HepaRG (AID 2283517)
# In short: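 Differentiated HepaRG cells in serum-free induction medium exposed 48 h in duplicate to 8-point half-log series up to 100 uM in 0.5% DMSO. mRNA quantified by qRT-PCR, normalised to ACTB, GAPDH, POLR2A; bidirectional fit versus DMSO.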
# MYC, MYC (gene 4609) = assay: LTEA_HepaRG_MYC: Life Technologies and Expression Analysis (LTEA) Assay for MYC using HepaRG (AID 2283518)
# In short: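 Differentiated HepaRG cells exposed 48 h in serum-free induction medium to 8 concentrations (top 100 uM, half-log steps; 0.5% DMSO), duplicate. MYC mRNA measured by Fluidigm qRT-PCR, normalized to ACTB, GAPDH, POLR2A; bidirectional fit versus DMSO.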
# [3] = read-out: matrix metalloproteinase-3 (MMP3), MMP3 (gene 4314); assay: LTEA_HepaRG_MMP3: Life Technologies and Expression Analysis (LTEA) Assay for matrix metalloproteinase-3 (MMP3) using HepaRG (AID 2283519)
# In short: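 HepaRG cells (~100,000/well) in serum-free induction medium were dosed in duplicate for 48 h with an 8-point half-log series from 100 uM, 0.5% DMSO. MMP3 mRNA was quantified by Fluidigm TaqMan qRT-PCR, normalized to three housekeeping genes.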
# [4] = read-out: Protein phosphatase 2A (PPP2R4), PTPA (gene 5524); assay: LTEA_HepaRG_PPP2R4: Life Technologies and Expression Analysis (LTEA) Assay for Protein phosphatase 2A (PPP2R4) using HepaRG (AID 2283522)
# In short: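 Gene-expression endpoint in HepaRG hepatic cells: 48 h treatment across eight half-log concentrations up to 100 uM in 0.5% DMSO. PPP2R4 mRNA by qRT-PCR, normalized to three endogenous control genes.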
# [5] = read-out: solute carrier (SLC22A1), SLC22A1 (gene 6580); assay: LTEA_HepaRG_SLC22A1: Life Technologies and Expression Analysis (LTEA) Assay for solute carrier (SLC22A1) using HepaRG (AID 2283524)
# In short: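 Differentiated human HepaRG cells in serum-free induction medium, exposed 48 h in duplicate to 8-point half-log series from 100 µM top in 0.5% DMSO. SLC22A1 mRNA by TaqMan qRT-PCR normalized to ACTB, GAPDH, POLR2A; bidirectional fit versus DMSO.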
# [6] = read-out: Pyruvate Dehydrogenase Kinase 4 (PDK4), PDK4 (gene 5166); assay: LTEA_HepaRG_PDK4: Life Technologies and Expression Analysis (LTEA) Assay for Pyruvate Dehydrogenase Kinase 4 (PDK4) using HepaRG (AID 2283525)
# In short: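 HepaRG cells plated 48 h, then switched to serum-free induction medium and exposed in duplicate for 48 h to 8 half-log concentrations from 100 uM in 0.5% DMSO. PDK4 mRNA measured by qRT-PCR, normalized to ACTB, GAPDH and POLR2A; bidirectional fit versus DMSO.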
# [7] = read-out: NAD(P)H dehydrogenase [quinone] 1 (NQO1), NQO1 (gene 1728); assay: LTEA_HepaRG_NQO1: Life Technologies and Expression Analysis (LTEA) Assay for NAD(P)H dehydrogenase [quinone] 1 (NQO1) using HepaRG (AID 2283526)
# In short: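 Human HepaRG hepatic cells received chemicals for 48 h in serum-free induction medium with 0.5% DMSO, up to 100 uM. Expression was assessed by TaqMan qRT-PCR against housekeeping controls and fitted bidirectionally against DMSO.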
# [8] = read-out: Nuclear factor erythroid 2-related factor 2 (Homo sapiens) (UniProt Q16236); assay: LTEA_HepaRG_NFE2L2: Life Technologies and Expression Analysis (LTEA) Assay for Nuclear factor erythroid 2-related factor 2 (NFE2L2) Transcription Factor using HepaRG (AID 2283527);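 as to outcome: TaqMan qRT-PCR transcript level normalised to ACTB GAPDH and POLR2A housekeeping genes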
# In short: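 Differentiated human HepaRG cells, serum-free induction medium, exposed 48 h in duplicate to eight half-log concentrations up to 100 uM in 0.5% DMSO. NFE2L2 mRNA by Fluidigm TaqMan qRT-PCR, normalised to ACTB, GAPDH, POLR2A; bidirectional change versus DMSO.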
# [9] = read-out: Signal transducer and activator of transcription 3 (Homo sapiens) (UniProt P40763); assay: LTEA_HepaRG_STAT3: Life Technologies and Expression Analysis (LTEA) Assay for Signal transducer and activator of transcription (STAT3) using HepaRG (AID 2283529)
# In short: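 Differentiated HepaRG cells, serum-free induction medium, dosed 48 h in duplicate, 8 half-log concentrations from 100 uM in 0.5% DMSO. STAT3 mRNA by qRT-PCR, normalised to ACTB, GAPDH, POLR2A; bidirectional fit versus DMSO.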
# [10] = read-out: solute carrier (SLCO1B1), SLCO1B1 (gene 10599); assay: LTEA_HepaRG_SLCO1B1: Life Technologies and Expression Analysis (LTEA) Assay for solute carrier (SLCO1B1) using HepaRG (AID 2283530)
# In short: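 Differentiated human HepaRG cells were exposed for 48 h in serum-free induction medium to eight half-log concentrations, top 100 uM, in 0.5% DMSO. SLCO1B1 mRNA was measured by qRT-PCR, normalized to ACTB, GAPDH and POLR2A, and fitted bidirectionally against DMSO.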
# [11] = read-out: sulfotransferase 2A1 (SULT2A1), SULT2A1 (gene 6822); assay: LTEA_HepaRG_SULT2A1: Life Technologies and Expression Analysis (LTEA) Assay for sulfotransferase 2A1 (SULT2A1) using HepaRG (AID 2283531)
# In short: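 HepaRG human liver cells, 48 h exposure in serum-free induction medium to 8 half-log concentrations topping at 100 µM (0.5% DMSO), duplicate wells. SULT2A1 mRNA measured by TaqMan qRT-PCR, normalized to ACTB/GAPDH/POLR2A; bidirectional fit against DMSO.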
# [12] = read-out: Transforming Growth Factor (TGFA), TGFA (gene 7039); assay: LTEA_HepaRG_TGFA: Life Technologies and Expression Analysis (LTEA) Assay for Transforming Growth Factor (TGFA) using HepaRG (AID 2283532)
# In short: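 Differentiated HepaRG cells exposed 48 hours in serum-free induction medium, 0.5% DMSO vehicle, 8-point half-log series from 100 uM, in duplicate. TGFA mRNA by TaqMan qRT-PCR, normalised to ACTB, GAPDH, POLR2A; bidirectional fit versus DMSO.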
# [13] = read-out: Transforming Growth Factor (TGFB1), TGFB1 (gene 7040); assay: LTEA_HepaRG_TGFB1: Life Technologies and Expression Analysis (LTEA) Assay for Transforming Growth Factor (TGFB1) Transporter using HepaRG (AID 2283533)
# In short: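 Differentiated HepaRG cells exposed 48 hr in serum-free induction medium to eight half-log concentrations up to 100 uM (0.5% DMSO), duplicate; TGFB1 mRNA by TaqMan qRT-PCR normalised to ACTB, GAPDH, POLR2A; bidirectional fit against DMSO.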
# TIMP1, TIMP1 (gene 7076) = assay: LTEA_HepaRG_TIMP1: Life Technologies and Expression Analysis (LTEA) Assay for TIMP1 using HepaRG (AID 2283534);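 as to outcome: TaqMan qRT-PCR signal normalized to ACTB GAPDH and POLR2A housekeeping genes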
# In short: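 Differentiated HepaRG cells exposed 48 h in serum-free induction medium, duplicates, eight half-log concentrations from 100 uM in 0.5% DMSO. TIMP1 mRNA by qRT-PCR normalized to ACTB, GAPDH, POLR2A; bidirectional fitting against DMSO.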
# [14] = read-out: Tumor necrosis factor receptor 1 (TNFRSF1A), TNFRSF1A (gene 7132); assay: LTEA_HepaRG_TNFRSF1A: Life Technologies and Expression Analysis (LTEA) Assay for Tumor necrosis factor receptor 1 (TNFRSF1A) using HepaRG (AID 2283535)
# In short: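 Differentiated HepaRG cells in serum-free induction medium, exposed 48 h in duplicate to 8 half-log concentrations up to 100 uM in 0.5% DMSO. TNFRSF1A mRNA by Fluidigm TaqMan qRT-PCR, normalized to ACTB, GAPDH, POLR2A; bidirectional fit.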
# [15] = read-out: Paternally Expressed 10 (PEG10), PEG10 (gene 23089); assay: LTEA_HepaRG_PEG10: Life Technologies and Expression Analysis (LTEA) Assay for Paternally Expressed 10 (PEG10) using HepaRG (AID 2283520);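 as to AC50: PEG10 transcript by qRT-PCR normalised to ACTB GAPDH and POLR2A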
# In short: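 Chemicals tested on HepaRG cells for 48 h, highest concentration 100 uM. PEG10 expression assessed by qRT-PCR relative to DMSO control.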
# [16] = read-out: succinate dehydrogenase complex iron sulfur subunit B (SDHB), SDHB (gene 6390); assay: LTEA_HepaRG_SDHB: Life Technologies and Expression Analysis (LTEA) Assay for succinate dehydrogenase complex iron sulfur subunit B (SDHB) using HepaRG (AID 2283528)
# In short: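 HepaRG cells (~100,000/well, plated 48 h) exposed in duplicate for 48 h in serum-free induction medium to 8-point half-log series from 100 uM in 0.5% DMSO; mRNA by qRT-PCR normalised to ACTB, GAPDH, POLR2A; bidirectional fit versus DMSO.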
# [17] = read-out: Nuclear factor NF-kappa-B p105 subunit (Homo sapiens) (UniProt P19838); assay: LTEA_HepaRG_NFKB1: Life Technologies and Expression Analysis (LTEA) Assay for Nuclear Factor Kappa B Subunit 1 (NFKB1) using HepaRG (AID 2283521);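 also: TaqMan qRT-PCR transcript normalised to ACTB GAPDH and POLR2A housekeeping genes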
# In short: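 Differentiated human HepaRG cells in serum-free induction medium with 0.5% DMSO were exposed for 48 h to eight half-log concentrations, top 100 uM, in duplicate. NFKB1 mRNA measured by Fluidigm TaqMan qRT-PCR, normalised to ACTB, GAPDH and POLR2A; bidirectional fit versus DMSO.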
# Chain of Nuclear factor erythroid 2-related factor 2 (Homo sapiens) (Q16236 whole entry, looked up): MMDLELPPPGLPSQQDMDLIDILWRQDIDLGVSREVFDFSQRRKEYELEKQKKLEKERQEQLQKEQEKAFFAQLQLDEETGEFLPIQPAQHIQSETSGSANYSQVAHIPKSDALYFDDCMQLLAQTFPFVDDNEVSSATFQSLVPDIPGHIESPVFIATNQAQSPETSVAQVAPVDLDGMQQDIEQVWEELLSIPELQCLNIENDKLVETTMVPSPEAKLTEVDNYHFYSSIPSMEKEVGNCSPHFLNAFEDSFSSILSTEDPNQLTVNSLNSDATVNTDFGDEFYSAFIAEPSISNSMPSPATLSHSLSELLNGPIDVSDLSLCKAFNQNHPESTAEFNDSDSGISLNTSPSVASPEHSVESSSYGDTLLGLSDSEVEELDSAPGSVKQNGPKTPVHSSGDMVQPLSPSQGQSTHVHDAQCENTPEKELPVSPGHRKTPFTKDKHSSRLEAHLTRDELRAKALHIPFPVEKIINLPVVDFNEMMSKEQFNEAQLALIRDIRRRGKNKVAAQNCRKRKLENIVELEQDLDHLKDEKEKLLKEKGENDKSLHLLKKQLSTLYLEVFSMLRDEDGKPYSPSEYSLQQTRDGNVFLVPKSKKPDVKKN
# Chain of Signal transducer and activator of transcription 3 (Homo sapiens) (P40763 whole entry, looked up): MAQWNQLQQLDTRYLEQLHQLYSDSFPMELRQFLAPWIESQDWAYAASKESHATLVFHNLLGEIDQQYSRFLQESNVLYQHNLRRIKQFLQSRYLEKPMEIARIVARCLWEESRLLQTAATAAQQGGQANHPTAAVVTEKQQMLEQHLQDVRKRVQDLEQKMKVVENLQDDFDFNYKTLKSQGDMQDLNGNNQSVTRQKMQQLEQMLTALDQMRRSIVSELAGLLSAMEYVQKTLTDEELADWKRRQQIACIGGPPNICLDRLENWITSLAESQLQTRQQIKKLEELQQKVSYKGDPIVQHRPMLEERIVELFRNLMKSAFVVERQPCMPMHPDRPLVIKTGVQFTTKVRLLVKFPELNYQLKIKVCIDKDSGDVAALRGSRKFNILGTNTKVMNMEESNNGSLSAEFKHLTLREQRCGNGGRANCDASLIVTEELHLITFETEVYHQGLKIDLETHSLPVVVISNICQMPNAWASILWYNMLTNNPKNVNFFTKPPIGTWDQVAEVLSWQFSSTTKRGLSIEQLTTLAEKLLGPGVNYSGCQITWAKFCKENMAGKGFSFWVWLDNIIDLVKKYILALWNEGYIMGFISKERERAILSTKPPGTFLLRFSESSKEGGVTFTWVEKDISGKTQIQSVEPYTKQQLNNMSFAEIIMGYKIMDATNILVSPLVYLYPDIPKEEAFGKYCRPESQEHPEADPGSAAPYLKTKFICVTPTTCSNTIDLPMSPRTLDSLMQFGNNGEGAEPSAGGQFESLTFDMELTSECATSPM
# Chain of Nuclear factor NF-kappa-B p105 subunit (Homo sapiens) (P19838 whole entry, looked up): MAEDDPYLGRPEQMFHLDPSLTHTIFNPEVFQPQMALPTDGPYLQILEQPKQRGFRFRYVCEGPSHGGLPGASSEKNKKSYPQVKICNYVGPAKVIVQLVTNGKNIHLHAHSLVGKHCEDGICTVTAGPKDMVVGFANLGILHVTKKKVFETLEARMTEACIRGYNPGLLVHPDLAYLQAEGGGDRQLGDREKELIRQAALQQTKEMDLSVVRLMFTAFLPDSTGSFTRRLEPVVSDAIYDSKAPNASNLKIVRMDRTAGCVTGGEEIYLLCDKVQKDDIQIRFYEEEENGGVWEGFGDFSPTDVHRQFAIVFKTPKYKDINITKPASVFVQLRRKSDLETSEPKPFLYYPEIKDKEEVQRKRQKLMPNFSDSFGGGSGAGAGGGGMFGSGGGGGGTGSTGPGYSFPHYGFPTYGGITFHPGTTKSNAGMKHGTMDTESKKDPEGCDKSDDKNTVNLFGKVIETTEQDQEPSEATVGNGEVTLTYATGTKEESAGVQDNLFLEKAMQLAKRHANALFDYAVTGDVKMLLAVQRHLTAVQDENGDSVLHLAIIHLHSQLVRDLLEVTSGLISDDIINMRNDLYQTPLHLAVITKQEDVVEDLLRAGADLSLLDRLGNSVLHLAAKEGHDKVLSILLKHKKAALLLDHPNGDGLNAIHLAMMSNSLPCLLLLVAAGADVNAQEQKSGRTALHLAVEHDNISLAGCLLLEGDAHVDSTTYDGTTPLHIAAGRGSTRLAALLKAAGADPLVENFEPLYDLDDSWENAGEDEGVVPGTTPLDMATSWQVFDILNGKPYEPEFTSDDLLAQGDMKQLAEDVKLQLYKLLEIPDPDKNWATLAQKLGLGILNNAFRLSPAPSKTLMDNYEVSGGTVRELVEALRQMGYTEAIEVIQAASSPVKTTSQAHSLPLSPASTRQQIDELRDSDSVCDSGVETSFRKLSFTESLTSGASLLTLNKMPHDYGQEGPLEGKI
smiles,measurement,setting,value
Clc1ccc(C(c2ccccc2Cl)C(Cl)(Cl)Cl)cc1 (stereo unspecified),outcome,[1],inactive
same,outcome,[2],inactive
same,outcome,"MYC, MYC (gene 4609)",inactive
same,outcome,[3],inactive
same,outcome,[4],inactive
same,outcome,[5],inactive
same,outcome,[6],inactive
same,outcome,[7],inactive
same,outcome,[8],inactive
same,outcome,[9],inactive
same,outcome,[10],inactive
same,outcome,[11],inactive
same,outcome,[12],inactive
same,outcome,[13],inactive
same,outcome,"TIMP1, TIMP1 (gene 7076)",inactive
same,outcome,[14],inactive
Clc1ccc(C(Cl)(Cl)Cl)cc1,outcome,[1],inactive
same,outcome,[2],inactive
same,outcome,"MYC, MYC (gene 4609)",inactive
same,outcome,[3],inactive
same,outcome,[15],inactive
same,outcome,[4],inactive
same,outcome,[6],inactive
same,outcome,[7],inactive
same,outcome,[8],inactive
same,outcome,[16],inactive
same,outcome,[9],inactive
same,outcome,[10],inactive
same,outcome,[11],inactive
same,outcome,[12],inactive
same,outcome,[13],inactive
same,outcome,"TIMP1, TIMP1 (gene 7076)",inactive
same,outcome,[14],inactive
C[C@]12CCC(=O)C=C1CC[C@@H]1[C@@H]2CC[C@@]2(C)[C@H]1CC[C@]2(C)O,AC50,[1],45.8 µM (active)
same,outcome,[2],inactive
same,outcome,"MYC, MYC (gene 4609)",inactive
same,AC50,[3],0.948 µM (active)
same,AC50,[15],2.07 µM (active)
same,outcome,[4],inactive
same,AC50,[6],45.8 µM (active)
same,outcome,[7],inactive
same,outcome,[8],inactive
same,outcome,[9],inactive
same,outcome,[10],inactive
same,outcome,[11],inactive
same,outcome,[12],inactive
same,AC50,[13],45.8 µM (active)
same,outcome,"TIMP1, TIMP1 (gene 7076)",inactive
same,AC50,[14],45.8 µM (active)
CO/C=C(/C(=O)OC)c1ccccc1COc1cccc(C(F)(F)F)n1,AC50,[1],6.86 µM (active)
same,AC50,[2],12.6 µM (active)
same,AC50,"MYC, MYC (gene 4609)",9.71 µM (active)
same,AC50,[3],23.9 µM (active)
same,outcome,[17],inactive
same,outcome,[4],inactive
same,AC50,[5],5.3 µM (active)
same,outcome,[6],inactive
same,outcome,[7],inactive
same,AC50,[8],21.6 µM (active)
same,AC50,[9],3.4 µM (active)
same,AC50,[10],8.29 µM (active)
same,AC50,[11],21.5 µM (active)
same,AC50,[12],10.6 µM (active)
same,outcome,[13],inactive
same,AC50,"TIMP1, TIMP1 (gene 7076)",26.8 µM (active)
same,AC50,[14],4.97 µM (active)
